# Measurements as given in PubChem BioAssay (Tox21).
# Values joined by “and” are separate entries in the source; they are usually repeats but may differ in a detail not shown here. Equal values may be shown once. Records with an inconclusive call do not appear. A call without a number means that no potency is given here. Where a structure was tested more than once in an assay, its records may differ in their call. Active and inactive are the calls of the source. Unless noted, calls follow the shape of the dose curve; as a rule, active = well fitted curve in the direction sought with a large enough effect in the repeat runs; inconclusive = weak or mixed curves; inactive = no such curve, though single readings can be large; an effect the other way counts as inactive or inconclusive.
# What was measured:
# [1] = qHTS assay to identify small molecule antagonists of the peroxisome proliferator-activated receptor delta (PPARd) signaling pathway - cell viability counter screen (AID 743213); also: nearly all actives have a fitted effect of over 50% in size; also: potency is read from the fitted curve at half-maximal effect
# Method in brief: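 HEK293H cells with the PPARd UAS-bla reporter, co-treated 17 h at 37 C with compounds and L165041 (300 nM final), were lysed with CellTiter-Glo. Luminescence indicated viable cell content.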
# [2] = qHTS assay to identify small molecule agonists of the farnesoid-X-receptor (FXR) signaling pathway - cell viability counter screen (AID 743218); also: nearly all actives have a fitted effect of over 45% in size; also: potency is read from the fitted curve at half-maximal effect
# Method in brief: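 After 16 h at 37 C with test compounds, FXR-bla HEK 293T cells were given LiveBLAzer B/G substrate for 2 h at RT and then CellTiter-Glo; luminescence was taken after 30 min.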
# [3] = qHTS assay to identify small molecule antagonists of the farnesoid-X-receptor (FXR) signaling pathway - cell viability counter screen (AID 743221; active = well fitted cell-killing curve with a large enough effect in the repeat runs, not every such curve was filed as active; also: nearly all actives have a fitted effect of over 50% in size; also: potency is read from the fitted curve at half-maximal effect)
# Method in brief: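 Compound effects on cell number were measured as CellTiter-Glo luminescence in HEK 293T cells expressing FXR-UAS-bla, after 16 h at 37 C with 50 uM CDCA (final).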
# [4] = target: Vitamin D3 receptor (Homo sapiens) (UniProt P11473); test: qHTS assay to identify small molecule agonists of the vitamin D receptor (VDR) signaling pathway (AID 743222; calls by dose curve; also: potency is read from the fitted curve at half-maximal effect)
# Vitamin D3 receptor (Homo sapiens), sequence (P11473 whole entry, looked up): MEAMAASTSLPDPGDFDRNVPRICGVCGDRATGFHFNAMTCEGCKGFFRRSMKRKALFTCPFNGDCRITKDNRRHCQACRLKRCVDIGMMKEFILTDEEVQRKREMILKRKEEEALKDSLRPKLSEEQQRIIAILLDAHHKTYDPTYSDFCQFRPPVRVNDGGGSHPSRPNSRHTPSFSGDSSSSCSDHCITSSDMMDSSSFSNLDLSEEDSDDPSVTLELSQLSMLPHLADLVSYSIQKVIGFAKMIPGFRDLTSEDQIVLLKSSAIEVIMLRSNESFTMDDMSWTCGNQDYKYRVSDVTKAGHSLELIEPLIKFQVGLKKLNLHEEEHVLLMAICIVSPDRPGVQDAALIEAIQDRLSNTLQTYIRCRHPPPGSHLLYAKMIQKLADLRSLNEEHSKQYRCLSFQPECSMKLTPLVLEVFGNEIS
# Method in brief: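 VDR-bla cells were seeded, left 4 h, treated with compounds in DMSO for 16 h, incubated 2 h at RT with B/G FRET substrate, and read for fluorescence.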
# [5] = qHTS assay to identify small molecule agonists of the vitamin D receptor (VDR) signaling pathway - cell viability counter screen (AID 743224); also: nearly all actives have a fitted effect of over 50% in size; also: potency is read from the fitted curve at half-maximal effect
# Method in brief: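 Here cell health was gauged by luminescent ATP detection (CellTiter-Glo, 30 min RT) in VDR-bla cells that had been incubated with test compounds for 16 h at 37C and 5% CO2.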
# [6] = qHTS assay to identify small molecule antagonists of the vitamin D receptor (VDR) signaling pathway - cell viability counter screen (AID 743225); also: nearly all actives have a fitted effect of over 50% in size; also: potency is read from the fitted curve at half-maximal effect
# Method in brief: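 In this counter screen, VDR-bla HEK 293T cells receive test compound plus 3 nM final calcitriol for 16 h at 37C. Room-temperature steps of 2 h with the beta-lactamase substrate, then 30 min with CellTiter-Glo, precede the luminescence read.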
# [7] = target: Bile acid receptor (Homo sapiens) (UniProt Q96RI1); test: qHTS assay to identify small molecule agonists of the farnesoid-X-receptor (FXR) signaling pathway (AID 743220; active = well fitted activation curve with a large enough effect in the signal ratio in the repeat runs, not every such curve was filed as active; the % refers to the signal ratio; also: potency is read from the fitted curve at half-maximal effect)
# Bile acid receptor (Homo sapiens), sequence (Q96RI1 whole entry, looked up): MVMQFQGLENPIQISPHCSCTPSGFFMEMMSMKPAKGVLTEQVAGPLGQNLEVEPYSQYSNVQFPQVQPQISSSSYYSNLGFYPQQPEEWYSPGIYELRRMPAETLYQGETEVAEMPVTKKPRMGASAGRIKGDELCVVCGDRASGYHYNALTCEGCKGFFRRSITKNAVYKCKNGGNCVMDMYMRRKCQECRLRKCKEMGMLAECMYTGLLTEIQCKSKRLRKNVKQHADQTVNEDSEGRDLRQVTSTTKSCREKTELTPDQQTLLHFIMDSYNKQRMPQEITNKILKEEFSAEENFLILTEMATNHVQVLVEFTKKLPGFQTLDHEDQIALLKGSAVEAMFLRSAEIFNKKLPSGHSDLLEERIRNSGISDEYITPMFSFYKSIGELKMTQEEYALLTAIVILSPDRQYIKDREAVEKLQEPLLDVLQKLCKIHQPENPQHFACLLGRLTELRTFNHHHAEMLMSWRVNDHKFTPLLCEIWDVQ
# Method in brief: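 Beta-lactamase reporter under UAS control in GeneBLAzer FXR HEK 293T cells (5000/well) measured with LiveBLAzer FRET substrate after 2 h at room temperature. Compound exposure lasted 16 h at 37C.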
# [8] = target: Peroxisome proliferator-activated receptor delta (Homo sapiens) (UniProt Q03181); test: qHTS assay to identify small molecule antagonists of the peroxisome proliferator-activated receptor delta (PPARd) signaling pathway (AID 743215; active = well fitted inhibition curve with a large enough effect in the signal ratio in the repeat runs, not every such curve was filed as active; the % refers to the signal ratio;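 also: cells stimulated with agonist L165041 at 300 nM final during compound exposure; series mostly up to about 62 µM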)
# Peroxisome proliferator-activated receptor delta (Homo sapiens), sequence (Q03181 whole entry, looked up): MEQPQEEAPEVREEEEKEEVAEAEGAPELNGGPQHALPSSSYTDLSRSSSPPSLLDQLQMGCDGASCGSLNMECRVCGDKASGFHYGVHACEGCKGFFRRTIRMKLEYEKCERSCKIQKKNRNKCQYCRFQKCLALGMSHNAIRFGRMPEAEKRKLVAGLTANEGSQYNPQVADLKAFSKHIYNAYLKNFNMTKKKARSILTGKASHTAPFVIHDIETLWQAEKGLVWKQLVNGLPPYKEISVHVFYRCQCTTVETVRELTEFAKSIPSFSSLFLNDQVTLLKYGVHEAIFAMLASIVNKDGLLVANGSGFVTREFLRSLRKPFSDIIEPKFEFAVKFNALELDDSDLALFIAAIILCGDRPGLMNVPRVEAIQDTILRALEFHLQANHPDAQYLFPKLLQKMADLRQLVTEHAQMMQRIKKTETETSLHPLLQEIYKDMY
# Method in brief: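 With L165041 present at 300 nM final, compounds were incubated 17 h at 37 C on PPARd UAS-bla HEK293H cells. A FRET-based beta-lactamase substrate was then applied for 2 h at room temperature and fluorescence intensity recorded.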
# [9] = target: Bile acid receptor (Homo sapiens) (UniProt Q96RI1); test: qHTS assay to identify small molecule antagonists of the farnesoid-X-receptor (FXR) signaling pathway (AID 743217; active = well fitted inhibition curve with a large enough effect in the signal ratio in the repeat runs, not every such curve was filed as active; the % refers to the signal ratio)
# Method in brief: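 In this cell-based antagonist screen, inhibition of CDCA-driven (50 uM final) UAS-beta-lactamase expression in HEK 293T cells was measured by FRET fluorescence following 16 h compound exposure at 37 °C.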
smiles,measurement,setting,value
CCCSS/C(CCO)=C(\C)N(C=O)Cc1cnc(C)nc1N,Potency,[1],inactive
same,Potency,[2],inactive
same,Potency,[3],inactive
same,Potency,[4],inactive
same,Potency,[5],inactive
same,Potency,[6],inactive
O=C(Nc1ccc(Cl)c(Cl)c1)c1cc(Cl)cc(Cl)c1O,Potency,[1],11 µM (active)
same,Potency,[2],3.89 µM (active)
same,Potency,[3],13.8 µM (active)
same,Potency,[5],1.95 µM (active)
same,Potency,[6],2.75 µM (active)
O=Nc1ccc(NO)cc1,Potency,[1],inactive
same,Potency,[2],inactive
same,Potency,[3],inactive
same,Potency,[5],inactive
same,Potency,[6],inactive
CC=O,Potency,[1],40.7 µM (active)
same,Potency,[2],45.7 µM (active)
same,Potency,[3],64.5 µM (active)
same,Potency,[5],22.9 µM (active)
same,Potency,[6],57.5 µM (active)
CC(=O)Nc1ccc(O)cc1,Potency,[1],inactive
same,Potency,[2],inactive
same,Potency,[5],inactive
same,Potency,[6],inactive
COC(=O)C1=C(C)NC(C)=C(C(=O)OCCCN2CCC(c3ccccc3)(c3ccccc3)CC2)C1c1cccc([N+](=O)[O-])c1 (stereo not drawn),Potency,[1],11.9 µM (active)
same,Potency,[2],11.9 µM (active)
same,Potency,[3],26.6 µM (active)
same,Potency,[5],26.6 µM (active)
same,Potency,[6],23.9 µM (active)
COc1ccc2sc(C(=O)Nc3nnn[nH]3)c(OC(C)C)c2c1,Potency,[1],inactive
same,Potency,[2],inactive
same,Potency,[7],inactive
same,Potency,[3],inactive
same,Potency,[5],inactive
same,Potency,[6],inactive
COCC(=O)O[C@]1(CCN(C)CCCc2nc3ccccc3[nH]2)CCc2cc(F)ccc2[C@@H]1C(C)C,Potency,[1],16.8 µM (active)
same,Potency,[2],11.9 µM (active)
same,Potency,[7],inactive
same,Potency,[3],23.7 µM (active)
same,Potency,[5],26.6 µM (active)
same,Potency,[6],21.3 µM (active)
CCCCCCCCCCCCN(CCO)CCO,Potency,[1],48.8 µM (active)
same,Potency,[2],54.7 µM (active)
same,Potency,[5],30.8 µM (active)
same,Potency,[6],43.5 µM (active)
COc1cc(C=C2CCC/C(=C\c3ccc(O)c(OC)c3)C2=O)ccc1O,Potency,[1],33.5 µM (active)
same,Potency,[2],21.1 µM (active)
same,Potency,[3],23.7 µM (active)
O=S(=O)(O)CCCN1CCOCC1,Potency,[1],inactive
same,Potency,[2],inactive
same,Potency,[3],inactive
same,Potency,[4],inactive
same,Potency,[5],inactive
same,Potency,[6],inactive
O=C1NCN(c2ccccc2)C12CCN(CCCC(c1ccc(F)cc1)c1ccc(F)cc1)CC2,Potency,[1],21.1 µM (active)
same,Potency,[2],26.6 µM (active)
same,Potency,[3],33.5 µM (active)
CC(O)C#CC(C)O (stereo not drawn),Potency,[1],inactive
same,Potency,[2],inactive
same,Potency,[3],inactive
O=C1OC(OC(=O)c2cccnc2Nc2cccc(C(F)(F)F)c2)c2ccccc21 (stereo not drawn),Potency,[1],inactive
same,Potency,[2],inactive
same,Potency,[4],inactive
same,Potency,[5],inactive
same,Potency,[6],inactive
CN(C)CCCN1c2ccccc2CCc2ccccc21,Potency,[1],24.5 µM (active) and 26.6 µM (active)
same,Potency,[2],19.5 µM (active) and inactive
same,Potency,[3],inactive
same,Potency,[5],inactive
same,Potency,[6],inactive
CCOC(=O)C1=C(C)NC(C)=C(C(=O)OCC)C1c1ccccc1/C=C/C(=O)OC(C)(C)C,Potency,[1],18.8 µM (active)
same,Potency,[2],23.7 µM (active)
same,Potency,[7],33.5 µM (active)
same,Potency,[4],29.8 µM (active)
same,Potency,[5],inactive
CCCCOC(=O)C(C)CC (stereo not drawn),Potency,[1],49 µM (active)
same,Potency,[2],inactive
same,Potency,[5],24.5 µM (active)
same,Potency,[6],inactive
NC1(c2ccc(-c3nc4ccn5c(=O)[nH]nc5c4cc3-c3ccccc3)cc2)CCC1,Potency,[1],15 µM (active)
same,Potency,[2],26.6 µM (active)
same,Potency,[3],33.5 µM (active)
same,Potency,[6],21.3 µM (active)
CCCCCCOc1ccc(O)cc1,Potency,[8],inactive
same,Potency,[2],inactive
same,Potency,[4],inactive
same,Potency,[6],inactive
C[C@]12CC[C@H]3C(=CCc4cc(O)ccc43)[C@@H]1CCC2=O,Potency,[8],inactive
same,Potency,[2],inactive
same,Potency,[7],inactive
same,Potency,[3],inactive
same,Potency,[4],inactive
same,Potency,[5],inactive
Clc1ccccc1CN1CCc2sccc2C1,Potency,[1],inactive
same,Potency,[5],inactive
same,Potency,[6],inactive
COC(=O)CC#N,Potency,[1],inactive
same,Potency,[3],inactive
same,Potency,[5],inactive
same,Potency,[6],inactive
CCCCCCCC/C=C\CCCCCCCC(=O)N(C)CC(=O)O,Potency,[1],12.3 µM (active)
same,Potency,[3],54.9 µM (active)
same,Potency,[5],49 µM (active)
COc1cccc(CCc2ccccc2OCC(CN(C)C)OC(=O)CCC(=O)O)c1 (stereo not drawn),Potency,[8],inactive
same,Potency,[9],inactive
same,Potency,[7],inactive
same,Potency,[4],inactive
same,Potency,[5],inactive
same,Potency,[6],inactive
O=C1c2c(O)ccc([N+](=O)[O-])c2C(=O)c2c([N+](=O)[O-])ccc(O)c21,Potency,[1],13.7 µM (active)
same,Potency,[5],10.9 µM (active)
same,Potency,[6],9.68 µM (active)
CC(C)c1ccc(O)c(C(C)C)c1,Potency,[8],inactive
same,Potency,[4],inactive
COc1cc(C(=O)NS(=O)(=O)c2ccccc2C)ccc1Cc1cn(C)c2ccc(NC(=O)OC3CCCC3)cc12,Potency,[1],inactive
same,Potency,[3],inactive
same,Potency,[5],inactive
same,Potency,[6],inactive
Oc1ccc(-c2ccc(O)cc2)cc1,Potency,[1],inactive
same,Potency,[3],inactive
same,Potency,[4],inactive
same,Potency,[5],inactive
same,Potency,[6],inactive
CC1=C(/C=C/C(C)=C/C=C/C(C)=C/C(=O)Nc2ccc(O)cc2)C(C)(C)CCC1,Potency,[1],12.6 µM (active) and 7.5 µM (active)
same,Potency,[3],56.4 µM (active) and 26.6 µM (active)
same,Potency,[5],14.2 µM (active) and 10.6 µM (active)
same,Potency,[6],14.2 µM (active) and 10.7 µM (active)
